Results from the supplement of paper PMC10981050.
“And” between values parts separate entries of the source, which are not always exact repeats. Identical values can stand only once. Counter-ions that a name gives are not always drawn.

Tests used:
Assay in all cases: cell viability relative to vehicle control; higher = less cytotoxic
Details in all cases: 10 µM
[1] = system: K562
Procedure, shortened: (§1)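 CRISPR-edited SRSF2 P95 mutant and isogenic wild-type clones of four leukaemia lines were screened against Selleck bioactive, kinase and epigenetic probe libraries, with identity-inconsistent compounds removed. Compounds were acoustically dispensed into 384-well plates at a single 10 µM dose, with 2000 cells in 50 µL medium per well. After 48 h, supernatant was removed and CellTiter-Glo luminescence was read. Viability was expressed as percent of the on-plate DMSO vehicle control, analysed in Genedata Screener.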

[2] = system: MARIMO
Procedure, shortened: as §1

[3] = system: MOLM14
Procedure, shortened: as §1

[4] = system: OCI-AML2
Procedure, shortened: as §1

Compound | cell viability ([1]; SRSF2 genotype: SRSF2 P95H/wt) | cell viability ([1]; SRSF2 genotype: SRSF2 wt/wt) [%] | cell viability ([2]; SRSF2 genotype: SRSF2 P95H/wt) [%] | cell viability ([2]; SRSF2 genotype: SRSF2 wt/wt) [%] | cell viability ([3]; SRSF2 genotype: SRSF2 P95H/wt) [%] | cell viability ([3]; SRSF2 genotype: SRSF2 wt/wt) [%] | cell viability ([4]; SRSF2 genotype: P95H/wt) [%] | cell viability ([4]; SRSF2 genotype: wt/wt) [%]
CCOC(=O)C=P(c1ccccc1)(c1ccccc1)c1ccccc1 [Ethyl (triphenylphosphoranylidene) acetate] | 96.8% and 92.7% | 98.4 | 90 | 99.2 | 84.5 | 93 | 90.2 | 84.8
S=C(N/N=C1/CCCc2cccnc21)N1CCN(c2ccccn2)CC1 | 16.2% and 6.78% | 26.6 | 28 | 25.2 | 22.1 | 13.9 | 22.8 | 30.5
C=C1C(=O)O[C@H]2[C@H]1CCC(C)=C1CC[C@@](C)(O)[C@@H]12 [Micheliolide] | 28.9% and 41.7% | 64.4 | 15.9 | 19.8 | 7.9 | 7.02 | 5.22 | 11.1
CC1=C(C(=O)Nc2ccc3[nH]ncc3c2)C(c2ccc(F)cc2)NC(=O)N1 (centres undefined) | 101% and 97.9% | 110 | 102 | 99.9 | 38.5 | 91.7 | 33.7 | 51.5
CCOC(=O)c1ccc(O)c(OC)c1 [Ethyl Vanillate] | 97.5% and 92.9% | 100 | 105 | 108 | 94.1 | 104 | 103 | 91.1
CCCOC(C(=O)OC1CCN(C)CC1)(c1ccccc1)c1ccccc1 [Propiverine hydrochloride] | 80.6% and 87.8% | 88.2 | 68.5 | 79.1 | 75.2 | 85.2 | 72.1 | 64.2
CCCCNc1ncc(C(=O)NCc2ccc(-n3ccnc3)cc2)c(NC2CCC(O)CC2)n1 (centres undefined) | 84.4% | 72.8 | 73 | 83.9 | 25.6 | 20.8 | 48.4 | 52.1
COCCCC/C(=N\OCCN)c1ccc(C(F)(F)F)cc1 [Fluvoxamine maleate] | 94.3% and 95.6% | 98.9 | 80.8 | 91.5 | 87.8 | 98 | 93.9 | 88.2
COCCc1ccc(OCC(O)CNC(C)C)cc1 (centres undefined) [Metoprolol tartrate] | 107% and 106% | 106 | 102 | 104 | 104 | 105 | 106 | 106
COc1ccc(NS(=O)(=O)c2sc3ccc(Cl)cc3c2C)cc1N1CCNCC1 | 99.5% and 98.2% | 104 | 100 | 99.2 | 96.4 | 106 | 87.9 | 78
O=C(O)c1cc(O)cc(Cl)c1 [3-chloro-5-hydroxybenzoic Acid] | 104% and 101% | 103 | 96.3 | 95.1 | 105 | 107 | 96.9 | 109
COC(=O)C=Cc1ccc(O)cc1 [Methyl 4-hydroxycinnamate] | 95% and 87.9% | 82.3 | 83.5 | 97.5 | 85.6 | 95.2 | 105 | 105
CCCCC(=O)O[C@]1(C(=O)CO)[C@@H](C)C[C@H]2[C@@H]3CCC4=CC(=O)C=C[C@]4(C)[C@@]3(F)[C@@H](O)C[C@@]21C [Betamethasone valerate (Betnovate)] | 94.9% and 101% | 94.8 | 96.9 | 110 | 90.8 | 93.7 | 94.5 | 116
CO[C@H]1/C=C/O[C@@]2(C)Oc3c(C)c(O)c4c(O)c(c(/C=N/N5CCN(C6CCCC6)CC5)c(O)c4c3C2=O)NC(=O)/C(C)=C\C=C\[C@H](C)[C@H](O)[C@@H](C)[C@@H](O)[C@@H](C)[C@H](OC(C)=O)[C@@H]1C [Rifapentine] | 87.7% and 92.5% | 87.4 | 78.3 | 109 | 56.2 | 67 | 56.1 | 57.2
CC1(C)CCC2(C(=O)O)CCC3=C(C(CCl)CC4C3(C)CCC3C4(C)CC(O)C(O)C3(C)C(=O)O)C2C1 (centres undefined) [Senegenin] | 107% and 97.9% | 104 | 96.8 | 108 | 100 | 106 | 105 | 113
CCC1CC(=Cc2cccnc2)C(=O)C(=Cc2cccnc2)C1 (centres undefined) | 21.1% and 19.7% | 17.9 | 0.77 | 0.8 | 0.49 | 0.29 | 0.25 | 0.31
Cc1ccc(Sc2ccccc2N2CCNCC2)c(C)c1 | 2.01% and 3.74% | 2.31 | 6.07 | 11.2 | 3.31 | 3.18 | 0.2 | 0.89
CC(Oc1cc(-c2cnn(C3CCNCC3)c2)cnc1N)c1c(Cl)ccc(F)c1Cl [(S)-crizotinib] | 85.7% and 81% | 74.8 | 84.4 | 92 | 78.2 | 86.2 | 88.8 | 75.3
C[C@@H]1C[C@H]2[C@@H]3CCC4=CC(=O)C=C[C@]4(C)[C@@]3(F)[C@@H](O)C[C@]2(C)[C@@]1(O)C(=O)CO [Dexamethasone] | 99.7% and 95.1% | 92.8 | 106 | 99.8 | 95.4 | 90.6 | 98.2 | 103

Compound | cell viability ([1]; SRSF2 genotype: SRSF2 P95H/wt) | cell viability ([1]; SRSF2 genotype: SRSF2 wt/wt) [%] | cell viability ([2]; SRSF2 genotype: SRSF2 P95H/wt) [%] | cell viability ([2]; SRSF2 genotype: SRSF2 wt/wt) [%] | cell viability ([3]; SRSF2 genotype: SRSF2 P95H/wt) [%] | cell viability ([3]; SRSF2 genotype: SRSF2 wt/wt) [%] | cell viability ([4]; SRSF2 genotype: P95H/wt) [%] | cell viability ([4]; SRSF2 genotype: wt/wt) [%]
C=CC(C)(O)CCC=C(C)C (centres undefined) [Linalool] | 100% and 105% | 107 | 101 | 105 | 103 | 104 | 109 | 97.4
NC(=O)c1ccc(OCCCN2CC3CCCC3C2)cc1 (centres undefined) | 102% and 107% | 104 | 106 | 98 | 100 | 101 | 114 | 98
CCO[C@@H]1OC(=O)C[C@@H]1NC(=O)[C@@H]1CCCN1C(=O)[C@@H](NC(=O)c1ccc(N)c(Cl)c1)C(C)(C)C [Belnacasan (VX-765)] | 99.5% and 102% | 94 | 95.2 | 104 | 97.7 | 98.1 | 103 | 104
O[C@H]1[C@H]2c3cc4c(cc3CN3CCC(=C[C@@H]1O)[C@H]23)OCO4 [Lycorine hydrochloride] | 18.7% and 26.8% | 28.4 | 22.9 | 21 | 20.3 | 7.64 | 0.76 | 2.07
CN(CCOc1ccc(CC2SC(=O)NC2=O)cc1)c1ccccn1 (centres undefined) [Rosiglitazone maleate] | 98.8% and 97.5% | 96 | 102 | 110 | 101 | 103 | 91.5 | 107
C=CC(=O)Nc1ccc2ncnc(Nc3ccc(OCc4cccc(F)c4)c(Cl)c3)c2c1 | 25.1% and 46.8% | 60 | 28.4 | 44.3 | 12.6 | 7.61 | 1.91 | 20.6
Nc1ccc(C(=O)O)c(O)c1 [Sodium 4-Aminosalicylate] | 89.6% and 88.1% | 81.3 | 85.7 | 92.5 | 88.7 | 88.1 | 86.3 | 97.5
COc1ccc([C@@H]2OC[C@H]3[C@@H]2CO[C@@H]3c2ccc3c(c2)OCO3)cc1OC [Fargesin] | 87.8% and 91.3% | 92.7 | 84.8 | 86 | 97.2 | 94.5 | 88.6 | 80.4
CC(C)(C)c1cc(NC(=O)Nc2ccc(-c3cn4c(n3)sc3cc(OCCN5CCOCC5)ccc34)cc2)no1 [Quizartinib (AC220)] | 105% and 110% | 103 | 80.1 | 82.9 | 14.9 | 9.61 | 36.9 | 45.7
CC(=N)NCc1cccc(CN)c1 | 103% and 97.3% | 91.8 | 96.3 | 100 | 95.6 | 97.8 | 95.4 | 101
O=C(NCc1ccc(Oc2ccccc2)cc1)c1nc(-c2cc(Br)c(O)c(Br)c2)no1 | 77.6% and 72% | 66.7 | 80.5 | 91.8 | 59.8 | 84.5 | 88.4 | 81.9
C=C1CCC2C(C)(CO)C(O)CCC2(C)C1CC=C1C=COC1=O (centres undefined) [Dehydroandrographolide] | 75.2% and 78.9% | 75.8 | 77.8 | 96.3 | 83.8 | 93.9 | 74.6 | 86.5
CN(C)c1nc(N(C)C)nc(N(C)C)n1 [Altretamine (Hexalen)] | 99.3% and 102% | 99.7 | 97.3 | 95.2 | 94 | 98.5 | 99.7 | 98.4
COc1ccc(-c2cnc3c(-c4cccc5ncccc45)cnn3c2)cc1 | 98.9% and 100% | 92.7 | 104 | 112 | 93 | 108 | 90.4 | 91.5
O=C1c2cccc(O)c2C(=O)c2c(O)cc(CO)cc21 [Aloe-emodin] | 92.1% and 94.9% | 83.3 | 95.1 | 94.8 | 92.4 | 95.5 | 82.5 | 76.4
COC[C@H](NC(=O)c1cnc(C)s1)C(=O)N[C@@H](COC)C(=O)N[C@@H](Cc1ccccc1)C(=O)[C@@]1(C)CO1 [Oprozomib (ONX 0912)] | 0.73% and 1.14% | 1.05 | 0.37 | 0.74 | 0.16 | 0.2 | 0.2 | 0.17
C[C@H]1[C@H](C)CC[C@]2(C(=O)O[C@@H]3O[C@H](CO[C@@H]4O[C@H](CO)[C@@H](O[C@@H]5O[C@@H](C)[C@H](O)[C@@H](O)[C@H]5O)[C@H](O)[C@H]4O)[C@@H](O)[C@H](O)[C@H]3O)CC[C@]3(C)C(=CC[C@@H]4[C@@]5(C)C[C@@H](O)[C@H](O)[C@@](C)(CO)[C@@H]5[C@H](O)C[C@]43C)[C@H]12 [Madecassoside] | 106% and 105% | 103 | 99.8 | 111 | 97.8 | 106 | 99.9 | 110
O=C1CCN(c2ccccc2)N1 [Phenidone] | 106% and 107% | 103 | 102 | 105 | 100 | 105 | 99.5 | 111
O=c1c(-c2ccc(O)cc2)coc2cc(O)ccc12 [Daidzein] | 99.3% and 97.8% | 97.8 | 95.4 | 96.9 | 93.4 | 96.7 | 92.9 | 102
